Each structure is given as a SMILES string. Among all 200,000 compounds or so, about 810 (0.41%) were called active. Rule as the data show it: active = activation above about 19%; inactive = the rest. This excerpt belongs to a sample that is enriched for actives.

The target in this experiment is Peroxisome proliferator-activated receptor gamma (Homo sapiens) (UniProt P37231). The experiment can be described thus: enhancers of SRC-1 binding to PPARgamma – biochemical, primary screen (AID 631).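 Also: 0% = DMSO and 100% = reference agonist.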 The conditions noted are these: PPARgamma-SRC-1 coactivator recruitment biochemical assay; at 8 µM; active compounds read high.
Chain of Peroxisome proliferator-activated receptor gamma (Homo sapiens) (P37231 whole entry, looked up): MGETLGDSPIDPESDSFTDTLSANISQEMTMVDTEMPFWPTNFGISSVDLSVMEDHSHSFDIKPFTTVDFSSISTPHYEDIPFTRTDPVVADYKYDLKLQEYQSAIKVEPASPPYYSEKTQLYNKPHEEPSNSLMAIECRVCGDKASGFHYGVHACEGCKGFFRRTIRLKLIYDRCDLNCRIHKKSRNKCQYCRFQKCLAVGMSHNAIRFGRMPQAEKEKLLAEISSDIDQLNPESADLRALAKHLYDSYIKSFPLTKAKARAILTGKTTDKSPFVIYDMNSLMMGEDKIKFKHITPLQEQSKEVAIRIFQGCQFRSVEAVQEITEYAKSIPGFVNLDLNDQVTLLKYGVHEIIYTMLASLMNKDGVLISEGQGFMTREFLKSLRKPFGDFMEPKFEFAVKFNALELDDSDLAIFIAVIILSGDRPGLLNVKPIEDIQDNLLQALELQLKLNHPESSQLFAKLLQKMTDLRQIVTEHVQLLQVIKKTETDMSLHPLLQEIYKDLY
As for `CSC1=NP(=S)(SC)N(C)c2nc3n(c21)CCC3` (stereo not given), the activation was 65.3% (active).

For `Cc1ccc2c(c1)C1CN(C)CCC1N2C(=O)Cn1nnc(-c2ccccc2F)n1` (stereo not given), the activation is 3.5% (inactive).

On to `OCC#CC[N+]1(CC#Cc2ccccc2)CCCC1`, for which the activation is 4.2% (inactive).

In the case of `COc1cccc(-c2nc3ccc(N4CCN(C)CC4)cc3[nH]2)c1`, the activation was 3.8% (inactive).

`CC(=O)NC(=O)NC(C)Cc1ccccc1` (stereo not given): the activation is 6.2% (inactive).

The values above are taken from PubChem BioAssay AID631 (The Scripps Research Institute Molecular Screening Center, 2007).
